Shown are actives, neighbours in structure and some others; about 7% of the full set was active somewhere.
KLK7 zymogen act – proKLK7 zymogen activators, primary screen, biochemical, fluorescence intensity. Kallikrein-7 (Homo sapiens), P49862. purified proKLK7, EDANS-DABCYL substrate fluorescence; 100% is mature enzyme control, 0% vehicle. activation, % at 7 µM. 0.9% of 370,000 active. AID 652039, 2013;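 active = activation above the mean of all tested compounds plus 3 SD, computed per campaign excluding outliers beyond control limits, cut at about 13% in these data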
Target sequence (P49862 whole entry, looked up): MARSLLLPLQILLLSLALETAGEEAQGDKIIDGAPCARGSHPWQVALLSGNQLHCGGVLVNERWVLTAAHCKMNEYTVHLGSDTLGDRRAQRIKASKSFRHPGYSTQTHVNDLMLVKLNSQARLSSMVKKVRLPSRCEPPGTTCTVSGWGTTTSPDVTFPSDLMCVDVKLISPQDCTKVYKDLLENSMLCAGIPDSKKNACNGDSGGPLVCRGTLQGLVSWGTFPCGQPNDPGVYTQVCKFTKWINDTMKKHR
NR3A LBD binder – binders of NR3A ligand-binding domain, primary screen, biophysical, differential scanning fluorimetry, uHTS. AID 1259313, 2017. NR3A LBD differential scanning fluorimetry, Tm shift; 0% = protein alone, 100% = glycine-bound protein. 2.5% of 340,000 active. Tm shift relative to glycine control, % at 25 µM;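 active = melting temperature shift of at least 10% of the positive control shift, at one fixed dose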
rCAG RNA binder – binders of r(CAG) RNA repeats, primary screen, biochemical, fluorescence; AID 651821, 2012; 1.3% of 370,000 active; inhibition, % at 3 µM; r(CAG) RNA repeat, TO-PRO-1 dye displacement fluorescence;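 active = inhibition above the plate cutoff, the mean of all test compounds on that plate plus 3 SD, cut at about 35% in these data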;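 also: higher means more dye released from RNA so lower well fluorescence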
AHR activator – AHR activators, primary screen, cell-based, luminescence, luciferase reporter, human; Aryl hydrocarbon receptor (Homo sapiens), P35869; AHR-responsive luciferase reporter cells; activation, % at 5 µM; 2.5% of 320,000 active; in the data active = activation above about 47%
ADAM10 inh – human ADAM10 inhibitors, primary screen, biochemical, QFRET, HTS; 0.62% of 370,000 active; Disintegrin and metalloproteinase domain-containing protein 10 (Homo sapiens), O14672; recombinant ADAM10, EDANS/DABCYL FRET peptide cleavage, 3 h; inhibition, % at 7 µM; AID 720582, 2013;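 active = inhibition above a per-campaign cutoff equal to the mean of compounds falling between control-based bounds plus 3 SD, cut at about 20% in these data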
ADAM17 inh – ADAM17 inhibitors, primary screen, biochemical, QFRET; Disintegrin and metalloproteinase domain-containing protein 17 (Homo sapiens), P78536; recombinant ADAM17, EDANS/DABCYL FRET peptide cleavage; inhibition, % at 6.95 µM; 0.83% of 370,000 active;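 active = inhibition above the mean of compounds lying between control limits plus 3 SD, set per campaign, cut at about 8.5% in these data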
AHR act confirm – AHR activators, confirmation, cell-based, luminescence, luciferase reporter, human. shares compounds with AHR activator. human cells, AHR-responsive luciferase reporter. activation, % at 9 µM. 87% of 2,300 active; in the data active = activation above about 49%;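 also: HepG2 hepatoma cells carrying a DRE-driven firefly luciferase reporter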
PXR act counter – human PXR activators, counter-screen for AHR activator project, cell-based, luciferase luminescence; 88% of 2,300 active; activation, % at 11.6 µM; cell-based PXR reporter; shares compounds with AHR activator; in the data active = activation above about 11%;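 also: human hepatoma DPX-2 cells expressing full-length human PXR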
Of the large screens only hits and unclear results are named; the others gave an inactive call (follow-up assays come after a bar, where shown).

CC(C)c1ccc(NC(=O)CCN2C(=O)[C@@H]3Cc4ccccc4CN3C2=O)cc1	AHR activator 89 | AHR act confirm inactive | PXR act counter 97
Fc1ccc(NC(=S)N2CCc3ccccc32)cc1	none (no result: AHR activator)
Cc1ccc(NC(=O)CN2C(=O)S/C(=C\c3ccc(-c4cccc(C(=O)O)c4C)o3)C2=O)cc1	none (no result: KLK7 zymogen act, NR3A LBD binder, rCAG RNA binder, ADAM10 inh, ADAM17 inh)
Cc1nc2ccc(S(=O)(=O)Nc3cccc(-c4nc5cccnc5s4)c3)cc2s1	none
CCn1nnnc1SCC(=O)Nc1nc2ccccc2s1	AHR activator 86 | AHR act confirm 61 | PXR act counter 42
CC(C)[C@H](NC(=O)CC1CCCC1)C(=O)N1CCC[C@H]1C(=O)NCc1ccccc1	none (no result: NR3A LBD binder, AHR activator)
CCN(C(=O)C1CCN(c2ncccn2)CC1)c1ccccc1	none (no result: NR3A LBD binder, AHR activator)
CC(=O)Nc1cccc(-c2nc3ccccc3s2)c1	AHR activator 124 | AHR act confirm 99 | PXR act counter 20
COC(=O)[C@H](Cc1ccccc1)N1CC(N2CCCC2)CS1(=O)=O (stereo not given in full)	none (no result: NR3A LBD binder, AHR activator)
NNc1nc(-c2ccccc2)cs1	AHR activator 80 | AHR act confirm 82 | PXR act counter 27
C[C@@H]1ON(C)[C@H]2C[C@H]3c4cc(-c5ccc(F)cc5)ccc4CCN3C[C@@H]12	none (no result: NR3A LBD binder, AHR activator)
OCCNCc1cc(Br)ccc1OCc1ccccc1Cl	AHR activator 119 | AHR act confirm 85 | PXR act counter 40
O=C(NCC1OCCc2ccccc21)c1ccco1 (stereo not given)	AHR activator 86 | AHR act confirm 129 | PXR act counter 14
Clc1ccccc1Nc1nc(-c2cccnc2)cs1	AHR activator 114 | AHR act confirm 129 | PXR act counter 16
O=C(NCc1nc2ccccc2[nH]1)c1cccs1	none
Nc1cccc(-c2nc3ccccc3s2)c1	AHR activator 116 | AHR act confirm 96 | PXR act counter inactive
COCCCNC(=O)C[C@H]1C[C@@]2(C(=O)OC)C(=C[C@H](COCc3ccccc3)O[C@@H]2C)N(Cc2ccc3c(c2)OCO3)C1=O	none (no result: NR3A LBD binder, AHR activator)
C/C=C/C(=O)OCC(=O)Nc1cc(-c2cc(C)c(C)cc2C)nn1-c1ccccc1	AHR activator 105 | AHR act confirm 90 | PXR act counter 85
CC(=O)NCC(=O)N(C)C(C(=O)Nc1ccc2c(c1)OCCO2)c1ccc(C)cc1 (stereo not given)	none
CNC(=S)N/N=C1\C(=O)c2cccc3cccc1c23	AHR activator 90 | AHR act confirm 114 | PXR act counter 39
Cc1ccnc(Nc2nc(-c3ccccc3)cs2)c1	AHR activator 163 | AHR act confirm 89 | PXR act counter 48
CCOC(=O)C1=CCC(c2ccccc2)N(S(C)(=O)=O)C1 (stereo not given)	none (no result: NR3A LBD binder, AHR activator)
Cc1cc(C)nc(Nc2cccc3ccccc23)n1	AHR activator 131 | AHR act confirm 109 | PXR act counter 19
CCOC(=O)N1C(=O)C[C@](Sc2ccc(OC)cc2)(C(=O)N2CCN(c3ncccn3)CC2)[C@H]1c1ccc(OC)cc1	none (no result: NR3A LBD binder, AHR activator)
COC(=O)[C@@H](C)NC(=O)C(Cc1ccc2c(c1)OCO2)NC(C)=O (stereo not given in full)	none (no result: NR3A LBD binder, AHR activator)
